Hits are enriched below; roughly 3.6% of the tested compounds scored in any of these assays.
mHTT-CaM PPI inh = mutant huntingtin-calmodulin interaction inhibitors – biochemical, AlphaScreen, primary screen. P42858. AlphaScreen His-mHTT/GST-CaM binding, luminescence. inhibition, % at 15 µM. 190,000 compounds, 3.6% hits
Pf apPOL inh = Pf-apPOL inhibitors, biochemical, fluorescence | inhibition, % at 10 µM | 210,000 compounds, 0.25% hits | Recombinant Pf-apPOL, molecular beacon fluorescence, 1.5 h | AID 1794808, 2022 | Plasmodium falciparum apicoplast DNA polymerase (apPOL)
Of the large screens only hits and unclear results are named; the others gave an inactive call; ! = repeats disagree. Rule as the data show it: active = inhibition above about 50%; inactive = the rest.

Cc1cccc(CNC(=O)c2cc(NC(=O)C(C)C)cc3nc(C)ccc23)c1	none
CCOc1ccc(N=c2scc(-c3ccc(S(=O)(=O)N4CCCC4)cc3)n2CC)cc1	none
CC[C@@H]1CC=C[C@H]2[C@H]1C(=O)N(Cc1ccccc1)[C@H]2c1ccoc1	mHTT-CaM PPI inh 85
Cc1sc2ncnc(N3CCCCC3)c2c1C(=O)Nc1cc(F)cc(F)c1	none
CCOc1ccc(N2CC(C(=O)Nc3ccc(F)cc3)CC2=O)cc1 (stereo not drawn)	none
CCCCC(=O)NC(c1ccccc1OC)c1cc([N+](=O)[O-])c2cccnc2c1O (stereo not drawn)	mHTT-CaM PPI inh 100!
C#CCOc1ccc(/C=C2\C(=O)ON=C2C)cc1OCC	mHTT-CaM PPI inh 51.0
Cc1ccc(NC(=O)Cn2nc(N(C)C)c3ccccc3c2=O)cc1	none
O=S(=O)(NCc1ccc2c(c1)OCO2)c1ccc2[nH]c3c(c2c1)CCCCC3	mHTT-CaM PPI inh 96
N=C1S/C(=C\c2ccco2)C(=O)N1c1nonc1N	mHTT-CaM PPI inh 93
Cc1nccn1CC(=O)N1CC(C)C(c2nc(-c3ccncc3)no2)C1 (stereo not drawn)	none
COc1cc2nc(-c3ccccc3)c(NC3CCCC3)n2cn1	none
Cc1cccc(COC[C@H](Cc2ccccc2)N2CCN(C(=O)c3cccc(Cl)c3)CCC2=O)c1	mHTT-CaM PPI inh 98
CCC(=O)Nc1nc(-c2ccc(F)cc2)cs1	none
COc1cccc(C(=O)N2CCC(c3cnn(-c4ccc(F)cc4)c3)CC2)c1OC	none
COc1cccc(C=Nc2ccc(OCC(O)CN3C(C)CCCC3C)cc2)c1O (stereo not drawn)	none
CCOc1ccccc1/C=C1/N=C(C2CCCCC2)OC1=O	none
CCc1ccc(NC(=O)C2CC(=O)N(CCc3c[nH]c4ccc(F)cc34)C2)cc1 (stereo not drawn)	mHTT-CaM PPI inh 56.8
CC(C)[C@H]1COCCS(=O)(=O)N1Cc1ccc(Cl)cc1	none
Cc1nc2ccccn2c1-c1csc(Nc2ccc(N)cc2)n1	mHTT-CaM PPI inh 63
COc1ccc(-c2ccc(CN3C(CC(C)C)C(=O)N(Cc4cn(CC5CCCCC5)nn4)CCS3(=O)=O)cc2)cc1OC (stereo not drawn)	none
O=[N+]([O-])c1ccc(Nc2nc(Cl)nc(Cl)n2)cc1	none
CC1CCC2(CC1)N=C(c1ccccc1)C(=O)N2CC(=O)Nc1ccc2c(c1)OCCO2 (stereo not drawn)	none
CCCC1CCC(C2=N/C(=C\c3cccc([N+](=O)[O-])c3)C(=O)O2)CC1 (stereo not drawn)	none
CCN1c2cc(C)ccc2-n2cccc2C12CCN(C(=O)c1ccc3c(c1)OCO3)CC2	mHTT-CaM PPI inh 66
COc1ccc([C@H]2C[C@H](n3cc(-c4ccc(F)cc4)nn3)[C@@H](O)CN2C(=O)c2cccs2)cc1	none
COc1cccc(CNS(=O)(=O)c2ccc3[nH]c(=O)sc3c2)c1	none
Cc1ccc(C)c(CNC(=O)c2cn3c(n2)CN(CC(C)C)CC3)c1	none
Cc1cc(Cl)ccc1OC(C)C(=O)N1CCN(c2ccc([N+](=O)[O-])cc2)CC1 (stereo not drawn)	Pf apPOL inh 55
CC1(C)CC(=O)c2cn(-c3ccc(Cl)c(Cl)c3)c(=N)c(C#N)c2C1	none
Clc1nc2nonc2nc1Nc1ccc(Br)cc1	none (no result: Pf apPOL inh)
COc1ccc(C2CC(c3ccc(F)cc3)=NN2C(=O)CN2CCOCC2)cc1 (stereo not drawn)	mHTT-CaM PPI inh 64
CCCCC[C@@H](C)N1C[C@H](COCc2ccccc2)Oc2cc(N3CC[C@H](N(C)C)C3)ccc2S1(=O)=O	mHTT-CaM PPI inh 100
O=C(NC1(c2nc(-c3ccccn3)no2)CCCCC1)c1ccccc1	none
CC(C)n1cc2cc(C(=O)N3CCN(Cc4cccc(F)c4)CC3)sc2c1	mHTT-CaM PPI inh 70.9
O=C(Nc1nnc(-c2ccco2)o1)c1ccc([N+](=O)[O-])cc1	none
COc1cc(/C=C2/C(=O)N(c3ccccc3)N=C2C)cc(Br)c1O	mHTT-CaM PPI inh 55.0
CCC(=O)NC(c1ccccc1Cl)c1ccc2cccnc2c1O (stereo not drawn)	mHTT-CaM PPI inh 100
CCCCN(CC)C(=O)C1CCCN(c2nccc(C)n2)C1 (stereo not drawn)	none
CCc1ccc(N(CC(=O)N2CCCC2)S(=O)(=O)c2ccccc2)cc1	none
CC(=O)NC(c1cccs1)c1cc([N+](=O)[O-])c2cccnc2c1O (stereo not drawn)	mHTT-CaM PPI inh 100
CC(C)(C)n1nc2c(c1NC(=O)c1cccc([N+](=O)[O-])c1)CSC2	mHTT-CaM PPI inh 67
Cc1cccc(C(=O)Nc2ccc([N+](=O)[O-])c(NC(=O)c3cccc(C)c3)c2)c1	Pf apPOL inh 80
COc1ccccc1CN1C(=O)CCC1(C)C(=O)NC1CCC(C)CC1 (stereo not drawn)	none
CCOc1ccc(N2CCN(C(=O)c3ccc(Cl)c(Cl)c3)C(C)C2=O)cc1 (stereo not drawn)	none
CN(C)CCC(c1ccc(Cl)cc1)c1ccccn1 (stereo not drawn)	none (no result: mHTT-CaM PPI inh)
O=C(Nc1cccc(F)c1)C1CC(=O)N(CCc2c[nH]c3ccc(F)cc23)C1 (stereo not drawn)	none
Cc1ccsc1/C=C1\N=C(c2ccc(Br)cc2)OC1=O	none
COc1ccc(C2=NN(C(=O)CN3CCOCC3)C(c3cccc(OC)c3OC)C2)cc1 (stereo not drawn)	none
Cc1c(NC(=O)c2cc([N+](=O)[O-])ccc2Cl)c(=O)n(-c2ccccc2)n1C	none
O=c1oc2ccccc2cc1-c1cccc(N=Cc2ccccc2O)c1	none
O=S(=O)(c1cccn2cnnc12)N(Cc1cccc(F)c1)c1ccc(F)c(F)c1	none
COc1ccc(NC(=O)C[C@H]2C(=O)N(c3ccccc3)C[C@@H]2Cc2ccccc2)cc1	none
Cc1ccc(C)c(S(=O)(=O)N=C2C=C(Br)C(=O)c3ccccc32)c1	none
O=C(Nc1nc(-c2ccccn2)cs1)c1sc2ccccc2c1Cl	mHTT-CaM PPI inh 100
COc1ccccc1-n1c(SCc2c(C)c(C)c(C)c(C)c2C)nnc1-c1ccccc1Cl	none (no result: mHTT-CaM PPI inh)
O=C1NC(=Nc2ccccc2Cl)S/C1=C/c1ccccc1F	mHTT-CaM PPI inh 66.0
Cc1cc(Nc2nc3ccncc3n(C(C)C)c2=O)ccc1F	none
CC[N+]1(CC(O)COc2ccc(C34CC5CC(CC(C5)C3)C4)cc2)CCCC1 (stereo not drawn)	none
Cc1nc2c(oc3nc(-c4ccco4)c4c(c32)CC(C)(C)OC4)c(-c2ccccc2)c1C(=O)O	none
NC(=O)c1cc2cc(Cl)ccc2oc1=Nc1ccccc1F	none
COc1ccccc1CC(=O)N1CCC(Nc2nccnc2OC)CC1	none
Cc1cc(O)cc2c1C(=O)C(=Cc1cccs1)O2	none
Cc1ccccc1CC(=O)Nc1nnc(C2CC(=O)N(c3ccc(Cl)cc3)C2)o1 (stereo not drawn)	mHTT-CaM PPI inh 88
Cc1noc(-c2nn(C)c3c2CN(C(=O)c2ccccn2)CC3)n1	none
CC(C)Cn1c(CC2CCN(C(=O)c3ccccn3)C2)nc2cccnc21 (stereo not drawn)	none
CC(=O)C=C(C)NCCNC(C)=CC(C)=O	none (no result: mHTT-CaM PPI inh)
Cc1ccc(N2CC(C(=O)Nc3nc4ccccc4s3)CC2=O)cc1Cl (stereo not drawn)	mHTT-CaM PPI inh 55
COc1ccc(C2/C=C\CN(C(=O)c3ccc(C)cc3)[C@@H](C)C(=O)N2Cc2ccc(F)cc2)cc1 (stereo partly drawn)	mHTT-CaM PPI inh 93
CCN1c2cc(C(=O)NCc3cccc(Cl)c3)ccc2C(=O)N2CCCCC21 (stereo not drawn)	none
Cn1c2c(c(=O)n(C)c1=O)C(c1ccc(Cl)cc1)C1=C(N2)c2ccccc2C1=O (stereo not drawn)	none
O=C(Cc1ccc(F)cc1)Nc1ccncc1	none

Screens as filed in PubChem BioAssay.
